# KCNQ2 inh = rat KCNQ2 potassium channel inhibitors, primary screen, cell-based, CHO-K1, FluxOR thallium flux, B-score. Potassium voltage-gated channel subfamily KQT member 2 (Rattus norvegicus), O88943. 20 min; active compounds read low. B-score at 10 µM. hit rate 1.1% among 310,000. AID 2156, 2009;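 active = fluorescence ratio B-score at most minus 3 library SDs, with starting brightness B-score within 2 library SDs, cut at about -5.5 in these data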
# KCNQ2 pot = potentiators of rat KCNQ2 potassium channel | Potassium voltage-gated channel subfamily KQT member 2 (Rattus norvegicus), O88943 | CHO-K1 KCNQ2, FluxOR thallium flux fluorescence; active compounds read high | B-score at 10 µM | hit rate 0.54% among 310,000;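 active = fluorescence ratio B-score at least 3 SD of library B-scores, with initial fluorescence B-score within 3 of them, cut at about 5.3 in these data; same plate scores as AID 2156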;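 also: B-score of peak minus minimum over baseline fluorescence ratio after K+ and Tl+ stimulus; positive B-score means potentiation of KCNQ2 with more thallium influx and brighter signal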
# KCNQ2 inh conf = rat KCNQ2 potassium channel inhibitors, confirmation, cell-based, thallium flux. activity change, negative = inhibition, % at 10 µM. AID 493025, 2011. KCNQ2-expressing cells, inhibition; active compounds read low. shares compounds with KCNQ2 inh. hit rate 57% among 1,000;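 also: 0% = vehicle wells and values are ratio percent relative to vehicle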
# KCNQ1 spec = human KCNQ1 channel inhibition, counter-screen for KCNQ2 inhibitor project, cell-based, FluxOR thallium flux; shares compounds with KCNQ2 inh; KCNQ1-expressing cells, FluxOR thallium flux fluorescence; active compounds read low; activity change, negative = inhibition, % at 10 µM; hit rate 15% among 1,000; AID 493026, 2011;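 active = activity change at least 3 SD of negative controls below their mean in both duplicate wells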;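 also: CHO cells stably transfected with KCNQ1 and depolarized by potassium stimulus; peak minus minimum fluorescence over baseline after thallium addition; 0% = vehicle negative control and -100% = blank without thallium stimulus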
# Target sequence (P51787 whole entry, looked up): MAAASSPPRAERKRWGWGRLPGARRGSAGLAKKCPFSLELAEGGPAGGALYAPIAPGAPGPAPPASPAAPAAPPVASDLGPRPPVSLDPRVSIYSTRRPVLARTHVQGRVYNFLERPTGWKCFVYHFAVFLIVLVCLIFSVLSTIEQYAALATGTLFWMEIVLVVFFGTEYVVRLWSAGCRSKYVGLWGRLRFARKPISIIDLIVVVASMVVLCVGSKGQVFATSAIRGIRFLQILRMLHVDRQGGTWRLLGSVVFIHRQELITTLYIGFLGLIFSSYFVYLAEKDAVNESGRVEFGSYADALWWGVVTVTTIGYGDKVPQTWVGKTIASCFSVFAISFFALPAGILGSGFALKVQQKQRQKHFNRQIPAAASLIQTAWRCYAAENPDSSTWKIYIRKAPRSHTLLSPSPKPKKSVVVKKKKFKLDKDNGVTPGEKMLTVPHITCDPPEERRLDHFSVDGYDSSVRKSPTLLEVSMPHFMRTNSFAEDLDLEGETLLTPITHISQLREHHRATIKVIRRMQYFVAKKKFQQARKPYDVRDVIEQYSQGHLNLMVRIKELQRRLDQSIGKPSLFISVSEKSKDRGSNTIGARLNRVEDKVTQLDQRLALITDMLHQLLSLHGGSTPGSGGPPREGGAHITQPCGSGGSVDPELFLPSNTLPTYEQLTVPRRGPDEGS
# CHO parental ctr = thallium flux change in parental CHO cells, counter-screen for KCNQ2 inhibitor project; AID 493029, 2011; hit rate 14% among 1,000; activity change, % at 10 µM; active compounds read low; shares compounds with KCNQ2 inh;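 also: 0% = vehicle negative controls with stimulus buffer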
# KCNQ2 inh confirm = rat KCNQ2 channel inhibitors, confirmation, cell-based, automated patch clamp, single concentration | hit rate 49% among 550 | KCNQ2-expressing cells, automated patch clamp current | calls only at 10 µM | AID 588531, 2011 | shares compounds with KCNQ2 inh
# An asterisk follows results filed as active; i = inactive; · = no result given; + = active, no number. Rows were chosen to be rich in hits. Some 1.6% of all compounds tested hit in one or more screens of this group. Unless noted, no rule for the calls is given here.
SMILES,KCNQ2 inh,KCNQ2 pot,KCNQ2 inh conf,KCNQ1 spec,CHO parental ctr,others
O=C(Nc1ccc(-n2cc(Cl)cn2)cc1)c1ccncc1,i,1.6,·,·,·,
O=C(COC(=O)CCc1nc2ccccc2s1)Nc1ccc(S(=O)(=O)N2CCOCC2)cc1,i,·,·,·,·,
CC1=NNC(=O)C1CCC(=O)N/N=C/C=C/c1ccccc1 (centres undefined),i,0.85,·,·,·,
COc1ccccc1NS(=O)(=O)c1ccc2oc(=S)[nH]c2c1,i,1,·,·,·,
O=C(O)Cc1sc(Nc2cccc3ccccc23)nc1-c1ccc(Cl)cc1,-8.2*,-8.2,i,i,i,
Oc1c(Cl)cc(Cl)cc1CNc1nc2ccccc2[nH]1,-6.2*,-6.2,·,·,·,
O=C(c1cnn2c(-c3ccccc3)cc(-c3ccccc3)nc12)N1CCN(Cc2ccccc2)CC1,-8.9*,-8.9,-28%*,i,i,KCNQ2 inh confirm=i
COc1ccc(C)cc1NC(=O)C1CCN(S(C)(=O)=O)CC1,i,·,·,·,·,
COc1cc(/C=N\NC(=O)c2ccc(Cl)cc2)ccc1Oc1ccc([N+](=O)[O-])cn1,i,1,·,·,·,
C[C@@H](CN1C2=NC[C@H](Cc3ccc(O)cc3)N2C[C@H]1Cc1ccc(O)cc1)NC(=O)CCC1CCCCC1,i,·,·,·,·,
O=C(CSc1cn(CCNC(=O)c2c(F)cccc2F)c2ccccc12)NCC1CCCO1 (centres undefined),i,·,·,·,·,
COc1cc(OC)c(C2CC(=O)N3CN(C)CSC3=C2C#N)cc1OC (centres undefined),i,1.3,·,·,·,
COc1ccc(C(CNC(=O)C2CCN(S(=O)(=O)c3ccc(F)cc3)CC2)N(C)C)cc1 (centres undefined),i,·,·,·,·,
O=C(Cn1nnc2c(cnn2-c2ccccc2)c1=O)NCc1cccs1,i,·,·,·,·,
COc1ccc(C)cc1Nc1n[n+](-c2ccccc2)c(-c2ccc(N(C)C)cc2)s1,-5.7*,-5.7,·,·,·,
COc1ccc(/C=C/CN2CCCC(CO)(Cc3cccc(Cl)c3)C2)cc1 (centres undefined),-6.8*,-6.8,-23%*,i,i,KCNQ2 inh confirm=i
CC1(C)Cc2c(C#N)c(NC3CCCCC3)nc(-c3ccco3)c2CO1,-13*,-13,i,i,i,
O=C(CN1CCCCC1)NNC(=O)c1ccc([N+](=O)[O-])cc1,i,·,·,·,·,
CCC1C(=O)NCCN1C(=O)c1cc(COc2cc(C)ccc2C)on1 (centres undefined),i,1.4,·,·,·,
Cc1ccccc1NC1=C(C(=O)c2ccccc2)N(C)S(=O)(=O)c2ccccc21,-8.1*,-8.1,-29%*,i,i,KCNQ2 inh confirm=+
C=CCn1c(SCC(=O)NC(C)(C)C)nnc1-c1ccccc1O,i,·,·,·,·,
COc1ccc(Br)cc1C(=O)Nc1ccc(N2CCCC2)cc1,i,·,·,·,·,
COc1cccc(CN=C2Nc3ccccc3CS2)c1,i,·,·,·,·,
COc1ccc2[nH]c3c(NCCC4=CCCCC4)ncnc3c2c1,-9.1*,-9.1,i,i,i,
CC(=O)Nc1ccc(NC(=O)C(C)OC(=O)/C(C#N)=C/c2ccc(N(C)C)cc2)cc1 (centres undefined),i,·,·,·,·,
SMILES,KCNQ2 inh,KCNQ2 pot,KCNQ2 inh conf,KCNQ1 spec,CHO parental ctr,others
CC1CCN(C(=S)NC(=O)c2cccc([N+](=O)[O-])c2)CC1,i,2.8,·,·,·,
COc1ccc(-c2csc(NC(=S)NC(=O)c3ccco3)n2)cc1,i,5.1,·,·,·,
CCO/C=C1/C(=O)N(c2ccccc2OC)C(=O)c2ccccc21,i,0.52,·,·,·,
COc1cc(/C=C/C(=O)OCN2C(=O)c3ccccc3C2=O)ccc1OC(F)F,i,0.73,·,·,·,
COc1ccc(CCN(C)C(=O)c2cc(-c3ccccc3)nc3ccccc23)cc1OC,i,·,·,·,·,
COc1cc2c(cc1OC)C(c1ccc(-c3ccc(Cl)cc3Cl)o1)=NCC2,i,·,·,·,·,
CC12CC(NC(=O)N1c1cccc(C(=O)N3CCN(c4ccccc4)CC3)c1)c1ccccc1O2 (centres undefined),-7.3*,-7.3,i,i,i,
COc1ccccc1N1C(=O)C2C3CC(c4ccccc4)C(C3)C2C1=O (centres undefined),i,2.2,·,·,·,
COC(=O)C(CC(=O)c1ccc(Cl)cc1)c1ccc(C(C)C)cc1 (centres undefined),-5.9*,-5.9,·,·,·,
COc1ccc(-c2[nH]ncc2-c2cnn(-c3ccccc3)c2)c(O)c1,-7.7*,-7.7,i,i,i,
COC(=O)Cc1c[nH]c2cccc(OCC(O)CN(Cc3ccc([N+](=O)[O-])cc3)C(C)(C)C)c12 (centres undefined),-8.5*,-8.5,-20%*,i,i,KCNQ2 inh confirm=+
COc1ccc(CN2C(=O)CSC2c2ccncc2)cc1 (centres undefined),i,·,·,·,·,
Cc1cc(SCC(=O)c2cccs2)n2nc(C)c(-c3ccc(Cl)cc3)c2n1,i,2.4,·,·,·,
Cc1ccc(CN2CCC(c3cc(-c4ccc(Cl)cc4)n[nH]3)CC2)cc1,i,·,·,·,·,
COc1ccccc1C(=O)N/C(=C\c1ccc(Br)cc1)C(=O)NCCO,i,·,·,·,·,
C=CCn1c(=O)c(C(=O)NC(C)c2ccccc2)c(O)c2ccccc21 (centres undefined),-8.2*,-8.2,-30%*,i,i,KCNQ2 inh confirm=i
CC1CCN(C(=O)CSc2nc3ccccc3c(=O)n2Cc2ccc3c(c2)OCO3)CC1,-7.3*,-7.3,i,i,i,
Cc1ccc(-n2cnc3cc(NCc4cccs4)ccc32)cc1,i,0.89,·,·,·,
Cn1cc(/C=N/n2cnc3sc4c(c3c2=O)CCCC4)c2ccccc21,-9.2*,-9.2,i,i,i,
Cc1nn(Cc2ccc([N+](=O)[O-])cc2)c(=O)n1-c1ccccc1,i,0.03,·,·,·,
CC(C)c1ccc(C(=O)N/N=C/c2cccc(Cl)c2Cl)cc1,-9.5*,-9.5,i,i,i,
COc1ccc(-c2nc(CSCC(=O)NC3CCCc4ccccc43)c(C)o2)cc1 (centres undefined),-7.3*,-7.3,-29%*,i,i,KCNQ2 inh confirm=+
COc1cc(C)nc(OCCNC(=O)COc2ccc(Cl)cc2C)n1,-7.5*,-7.5,i,i,i,
NC(=O)c1ccc(NC(=O)CCCc2nc(-c3ccccc3Cl)no2)cc1,i,·,·,·,·,
O=C(CCNc1ccccc1)c1cccc([N+](=O)[O-])c1,-7.9*,-7.9,i,i,i,
SMILES,KCNQ2 inh,KCNQ2 pot,KCNQ2 inh conf,KCNQ1 spec,CHO parental ctr,others
Cc1nc2c(C(=O)NCc3ccccc3Cl)c[nH]n2c(=O)c1Cl,i,·,·,·,·,
COc1ccccc1OCC(=O)NN=C(Cc1ccccc1)Cc1ccccc1,-6.7*,-6.7,-32%*,i,i,KCNQ2 inh confirm=+
O=C(N/N=C/c1coc2ccc(Cl)cc2c1=O)c1ccncc1,i,·,·,·,·,
CCN(CC)c1nc(C#N)nc(N(CC)CC)n1,i,·,·,·,·,
O=[N+]([O-])c1cc(-c2cnc3ccccc3n2)ccc1Oc1ccc(F)cc1,-8.4*,-8.4,-20%*,i,i,KCNQ2 inh confirm=i
O=C(COC(=O)c1ccccn1)Nc1cccnc1Cl,i,·,·,·,·,
